# Experimental data taken from PubChem BioAssay (NCI).
# About 83,000 compounds went through this panel and 20% of them were active in at least one assay; those are over-represented in the sample as a whole.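 Interpretation: 100, growth as untreated; towards 0, rising growth inhibition; 0, no net growth; 0 to -100, cell death. Compounds scoring below 10 were considered active.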 The source made the active and inactive calls.
# Tested on: U251 CNS
# Experiment: NCI-60 one-dose screen, 48 h (100 = growth as untreated, 0 = no growth, -100 = all killed)
# Conditions: 10 µM unless noted
row,SMILES,growth
1,O=NN1CCCc2cccc(O)c21,21.9% (inactive)
2,Fc1ccc2c(c1)c(-c1nc(-c3c[nH]c4ncccc34)cs1)cn2CCN1CCOCC1,51.7% (inactive)
3,CC(=O)Nc1nc2c(s1)CC[C@@]1(C)C2=CC[C@H]2[C@@H]3CC[C@H](O)[C@@]3(C)CC[C@@H]21,48.5% (inactive)
4,CN(C)CC(C(=O)Cc1ccccc1)c1ccccc1 (configuration not stated),110% (inactive)
5,CCOC(=O)[C@@H](C)C[C@H](Cc1ccccc1)NC(=O)c1csc([C@@H](C[C@H](C(C)C)N(C)C(=O)[C@H](CCC(C)C)NC(=O)[C@H]2CCCCN2C)OC(C)=O)n1,2.75% (active)
6,CCCCCCCCCCCCCCCCCC1OC[C@H](COC(=O)O[C@@H](C(=O)O[C@H]2C[C@@]3(O)[C@@H](OC(=O)c4ccccc4)[C@@H]4[C@]5(OC(C)=O)CO[C@@H]5C[C@H](O)[C@@]4(C)C(=O)[C@H](OC(C)=O)C(=C2C)C3(C)C)[C@@H](NC(=O)c2ccccc2)c2ccccc2)O1 (some centres not stated),46.6% (inactive)
7,c1cnc2[nH]cc(-c3csc(-c4cn(CCCCN5CCCCC5)c5ccccc45)n3)c2c1,86.3% (inactive)
8,C=C1C[C@](OC)([C@H](O)C(=O)N[C@@H](OC)[C@@H]2C[C@@H](O)C(C)(C)[C@@H](C[C@@H](COC)OC)O2)O[C@H](C)[C@@H]1C,-61.9% (active)
9,O=C(Nc1ccc(O)cc1)C(Cl)(Cl)Cl,95% (inactive)
10,Cc1c(NS(=O)(=O)c2ccccc2)ccc([N+](=O)[O-])c1Cl,63.5% (inactive)
11,CCCCN1CCCC[C@@H]1C(=O)N[C@H](C(=O)N(C)[C@H](C[C@@H](OC(C)=O)c1nc(C(=O)NC2CCC(C(=O)OC)CC2)cs1)C(C)C)C(C)C (some centres not stated),15.5% (inactive)
12,Cn1cc(-c2csc(-c3cn(CCCCN4CCCCC4)c4ccc(F)cc34)n2)c2cccnc21,80.7% (inactive)
13,CC1=C(CN)C2=C(C)C3(CC3)[C@@](C)(O)C(=O)C2=C1,84% (inactive)
14,CC(=O)O[C@H]1C(=O)[C@@]2(C)[C@H]([C@H](OC(=O)c3ccccc3)[C@]3(O)C[C@H](OC(=O)[C@H](OC(=O)OC[C@H]4COC(C)(C)O4)[C@@H](NC(=O)c4ccccc4)c4ccccc4)C(C)=C1C3(C)C)[C@]1(OC(C)=O)CO[C@@H]1C[C@@H]2O,15.9% (inactive)
15,Cn1cc(-c2csc(-c3cn(CCN4CCOCC4)c4ccc(F)cc34)n2)c2cccnc21,36.9% (inactive)
16,Brc1ccc2c(c1)c(-c1nc(-c3c[nH]c4ncccc34)cs1)cn2CCN1CCOCC1,52.8% (inactive)
17,COC(=O)[C@@H](C)C[C@H](Cc1ccccc1)NC(=O)c1csc([C@@H](C[C@H](C(C)C)N(C)C(=O)[C@@H](NC(=O)[C@H]2CCCCN2C)C2CCCCC2)OC(C)=O)n1,-19.4% (active)
18,CC(=O)OC1CCC2(C)C(CCC3C2CC(=O)C2(C)C3CC(Sc3ccc(N(CCCl)CCCl)cc3)C2C(C)=O)C1 (configuration not stated),68.1% (inactive)
19,COc1ccc(S(=O)(=O)N(Cc2ccc3c(c2)C=CC(C)(C)O3)c2ccccc2)cc1OC,89.1% (inactive)

row,SMILES,growth
1,CC[C@H](C)[C@H](NC(=O)[C@H]1CCCCN1C)C(=O)N(C)[C@H](CC(=O)c1nc(C(=O)N[C@@H](Cc2ccccc2)C[C@H](C)C(=O)O)cs1)C(C)C,45.9% (inactive)
2,COC(=O)[C@@H](C)C[C@H](Cc1ccccc1)NC(=O)c1csc([C@@H](C[C@H](C(C)C)N(C)C(=O)[C@@H](NC(=O)C23CC(NC(C)=O)(C2)C3)C2CC2)OC(C)=O)n1,33.1% (inactive)
3,O=C1CC2(CC3(Cl)C(Cl)=C(Cl)C2(Cl)C3(Cl)Cl)C(=O)O1 (configuration not stated),107% (inactive)
4,C[n+]1c(/C=C/c2ccc(N(CCCl)CCCl)cc2)sc2ccccc21,30.1% (inactive)
5,CC[C@H](C)[C@H](NC(=O)NC(C)(C)C)C(=O)N(C)[C@H](C[C@@H](OC(C)=O)c1nc(C(=O)N[C@@H](Cc2ccccc2)C[C@H](C)C(=O)OC)cs1)C(C)C,11.5% (inactive)
6,CCCCCCCC[N+](C)(CCCCCCCC)CCCCCCCC,-75% (active)
7,CC(=O)O[C@H]1C(=O)[C@@]2(C)[C@H]([C@H](OC(=O)c3ccccc3)[C@]3(O)C[C@H](OC(=O)[C@H](OC(=O)OC[C@@H]4COC(C)(C)O4)[C@@H](NC(=O)c4ccccc4)c4ccccc4)C(C)=C1C3(C)C)[C@]1(OC(C)=O)CO[C@@H]1C[C@@H]2O,17% (inactive)
8,CC(=O)O[C@H]1C(=O)[C@@]2(C)[C@H]([C@H](OC(=O)c3ccccc3)[C@]3(O)C[C@H](OC(=O)[C@H](OC(=O)OCC4COC(C)(C)O4)[C@@H](NC(=O)c4ccccc4)c4ccccc4)C(C)=C1C3(C)C)[C@]1(OC(C)=O)CO[C@@H]1C[C@@H]2O (some centres not stated),34.4% (inactive)
9,CC[C@H](C)[C@H](NC(=O)C12CC(NC(C)=O)(C1)C2)C(=O)N(C)[C@H](C[C@@H](OC(C)=O)c1nc(C(=O)N[C@@H](Cc2ccccc2)C[C@H](C)C(=O)OC)cs1)C(C)C,11.6% (inactive)
10,CCn1cnc2c(Nc3cccc(Cl)c3)nc(N[C@@H]3CCCC[C@@H]3N)nc21,6.89% (active)
11,O=C(O)C1C(C(=O)O)C2(Cl)C(Cl)=C(Cl)C1(Cl)C2(Cl)Cl.[Hg] (configuration not stated),44.7% (inactive)
12,CC[C@H](C)[C@H](NC(=O)[C@H]1CCCCN1C)C(=O)N(C)[C@H](C[C@@H](OC(C)=O)c1nc(C(=O)N[C@@H](Cc2ccccc2)C[C@H](C)C(=O)OC)cs1)C(C)C,11.8% (inactive)
13,CN1C(=O)C(=Cc2cn(CCCCCCn3c4ccccc4c(=O)c4ccccc43)c3ccccc23)C(=O)N(C)C1=O,99.2% (inactive)
14,CC(C)(C)C(=O)OCOP(=O)(OCOC(=O)C(C)(C)C)C1CCCN(O)C1=O (configuration not stated),2.06% (active)
15,COC(=O)[C@@H](C)C[C@H](Cc1ccc2ccccc2c1)NC(=O)c1csc([C@@H](C[C@H](C(C)C)N(C)C(=O)[C@@H](NC(=O)[C@H]2CCCCN2C)C(C)C)OC(C)=O)n1,22.1% (inactive)
16,C=C1C(=O)O[C@H]2[C@H]1CC/C(COC(=O)C(=O)c1cn(Cc3ccccc3)c3ccccc13)=C\CC[C@@]1(C)O[C@@H]21,-88.7% (active)
17,CN(CCCCN(C)CCOS(C)(=O)=O)CCOS(C)(=O)=O,71.8% (inactive)
18,NC(=O)CNc1ccc([As]=[As]c2ccc(NCC(N)=O)cc2)cc1 (configuration not stated),12% (inactive)
